# Assay outcomes: PubChem, National Center for Advancing Translational Sciences (NCATS)
# HP1b binding inh: HP1-beta chromodomain-methylated histone interaction inhibition. P83916. AlphaScreen HP1-beta / biotin-H3K9me3 peptide binding. AID 540317. Potency, µM (titrated, usually from 114 µM), for the others: at the top dose activity change, negative = inhibition, most hits filed as inhibitors. actives 0.56% (n = 390,000); also: nearly all actives have a fitted effect of over 70% in size
#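 Compound inhibition of the preformed complex between 50 nM HP1-beta and 50 nM biotinylated H3K9me3 peptide was read by AlphaScreen. Buffer was PBS pH 7.4 with 0.01% Tween-20. Incubations ran 30 min at room temperature, with 10 ug/mL donor/acceptor beads.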
# G9a inh: G9a (human) methyltransferase inhibition; G9a H3K9 monomethylation, AlphaScreen, 2 h; Potency, µM (highest dose often 102 µM), inactives show at the top dose activity, negative = inhibition, most hits filed as inhibitors; actives 8.8% (n = 350,000); AID 504332; also: % is scaled to controls: 0 for no effect and ±100 for the full control effect; nearly all actives have a fitted effect of over 75% in size
#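 Chemiluminescent proximity detection of H3K9 monomethylation, read after 10 min bead incubation in the dark. Reaction: 20 nM G9a, 500 nM biotin-H3K9 peptide, 20 uM SAM cofactor, 2 h, room temperature, following 15 min enzyme-compound preincubation.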
# Sfp inh: blocks B. subtilis Sfp PPTase activity. Potency, µM, for the others: largest response in the series, negative = inhibition, usual class: inhibitors. Q9F4F7. actives 3.5% (n = 310,000). Biochemical Sfp PPTase activity, qHTS;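 also: the enzyme is Sfp with the accession as filed and its product quenches rhodamine fluorescence; 0% = enzyme reaction without inhibitor and -100% = no enzyme wells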
#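 Fluorescence-quenching assay with 15 nM Sfp, 5 uM rhodamine-CoA and 12.5 uM BHQ-2-labelled ybbR peptide in pH 7.6 Hepes/MgCl2 buffer. Enzyme was pre-incubated with compound for 15 min at room temperature. Rate was taken from the 30-min fluorescence change (525/598 nm).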
# PLK1 PBD block: PLK1 (human) polo-box domain binding inhibition; P53350; Plk1 PBD binding of FITC phosphopeptide, fluorescence polarization; Potency, µM, for inactives: max response, negative = inhibition, hits mostly inhibitors; actives 2.8% (n = 360,000); AID 720504; also: series mostly up to about 57 µM; % is scaled to controls: 0 for no effect and ±100 for the full control effect; nearly all actives have a fitted effect of over 65% in size
# JMJD2A Tudor: inhibitors of human JMJD2A Tudor domain | O75164 | AlphaScreen JMJD2A-Tudor / H3K4me3 peptide binding | Potency, µM (doses to about 114 µM), without a hit: top-dose activity change, negative = inhibition, most hits filed as inhibitors | actives 4.4% (n = 390,000); also: % is scaled to controls: 0 for no effect and ±100 for the full control effect; nearly all actives have a fitted effect of over 50% in size
# BAZ2B inh: blocks human BAZ2B. AlphaScreen BAZ2B-H3K14Ac peptide displacement. AID 504333. actives 4.4% (n = 360,000). Potency, µM (series often up to 114 µM), for the others: top-dose activity change, negative = inhibition, usual class: inhibitors; also: % is scaled to controls: 0 for no effect and ±100 for the full control effect; nearly all actives have a fitted effect of over 60% in size
#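 BAZ2B (50 nM) with biotin-H3(5-23)K14Ac peptide (50 nM) in PBS pH 7.4, 0.01% Tween-20, preformed 30 min, then compound 30 min at room temperature; top concentration 110uM. AlphaScreen streptavidin donor/nickel chelate acceptor beads (10 ug/mL final), 20 min dark, signal read.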
# Active calls of the source: *; ? = inconclusive; · = no result shown; [ ] = another dose, or the depositor's remark. This is a sample that favours compounds with a hit; in the whole collection about 12% have one here. Calls follow the shape of the dose curve; as a rule, active = well fitted curve in the direction sought with a large enough effect; inconclusive = small, poorly fitted or top-dose-only effect, or another doubt; inactive = no such curve, though single readings can be large; an effect the other way counts as inactive or inconclusive. Potency is read from the fitted curve at half-maximal effect.
SMILES,HP1b binding inh,G9a inh,Sfp inh,PLK1 PBD block,JMJD2A Tudor,BAZ2B inh
CCn1cc(C(=O)OCC(=O)c2cc(C)n(-c3ccccc3F)c2C)c(=O)c2ccc(C)nc21,?,-21%[59 µM],-11%,27µM*,40µM*,?
O=C(CSc1ccccn1)c1ccc(F)cc1,1%,?,?,27µM*,-15%,10%
COc1ccc2[nH]c(C(=O)NCc3ccccc3)cc2c1,8%,·,-9%,-8%,-11%,-1%
C=CCn1c(C(C)NC(=O)c2cccc(C)c2)n[nH]c1=S (centres undefined),39%,28µM*,11%,-9%,18µM*,-4%
Cc1ccc(NC(=S)NC(=O)/C=C/c2ccco2)c(O)c1,-32%,?,?,-27%,?,?
O=S(=O)(Nc1ccc(-n2cnnn2)cc1)c1cccc(Cl)c1,47%,?,·,1%,7%,1%
CC(C)Oc1ccccc1NC(=O)CSc1nccn1C,-14%,18%,10%,-2%,-7%,-3%
Cc1ccc(/C=C/C(=O)N2CCN(c3ncccn3)CC2)o1,?,4µM*,-105%,30µM*,28µM*,-8%
CCN(CC)CCN(C(=O)C1=COCCO1)c1nc2cc3c(cc2s1)OCO3,37%,0%[59 µM],3%,0%,-11%,-27%
CC(C)(c1ccccc1)c1ccc(OCCCNCCO)cc1,-7%,-23%[12.7 µM],-28%,-21%,-15%[11.4 µM],56µM*
O=C(/C=C/c1ccco1)OCn1nnc2ccccc2c1=O,17%,35µM*,-72%,-8%,-13%,56µM*
Cc1sc(N)nc1C12CC3CC(CC(C3)C1)C2,?,45µM*,-12%,1%,-26%,?
CC(=O)c1nnn(-c2ccc([N+](=O)[O-])cc2C)c1C,?,-37%,7%,24µM*,-32%[11.4 µM],-14%
Cc1ccc(NC(=O)[C@H](CC(C)C)NC(=O)[C@@H]2Cc3ccccc3CN2)cc1,15%,32µM*,17%,-5%,-24%,?
CC(=O)c1cccc(NC(=O)c2oc(C)nc2C)c1,-12%,45µM*,11%,-19%,-17%,-2%
Cc1cccc2sc(N(CCN(C)C)C(=O)c3cc(Cl)sc3Cl)nc12,-13%,45µM*,-24%,0%,?,?
Cc1ccc2nc(-c3ccc(NC(=O)COC(=O)c4cncc(Br)c4)cc3)sc2c1,12%,25µM*,-10%,-17%,-5%,-5%
NS(=O)(=O)c1ccc(NC(=O)c2ccc(F)cc2F)c(NC(=O)c2ccc(F)cc2F)c1,24%,-4%,9%,-2%,-7%,-7%
O=c1cc(-c2ccccc2)[nH]n1-c1nc2ccccc2s1,-7%,-9%[59 µM],7%,21µM*,-24%[57.1 µM],2%
CCOC(=O)C1CCN(C(=O)Cc2cccs2)CC1,-17%,-3%[59 µM],12%,30µM*,-5%[11.4 µM],-4%
CC(=O)N1CCOc2cc(S(=O)(=O)Nc3cccc(C(F)(F)F)c3)c(Cl)cc21,61%,0%[59 µM],·,·,-26%,2%
O=C(NC1CCCCC1)c1ccc(-c2cccc([N+](=O)[O-])c2)o1,28%,-6%,-7%,-5%,-12%,-8%
Cc1cn([C@H]2C[C@H](O)[C@@H](CNCc3cccn3-c3ccncc3)O2)c(=O)[nH]c1=O,·,·,·,1.1µM*,·,·
CC1CCN(S(=O)(=O)c2ccc(N3CCCCS3(=O)=O)cc2)CC1,6%,?,·,·,-13%,-3%
Cc1ccc(S(=O)(=O)Cn2nnnc2CN(Cc2ccco2)Cc2cccs2)cc1,15%,20µM*,14%,-7%,-7%,-1%
SMILES,HP1b binding inh,G9a inh,Sfp inh,PLK1 PBD block,JMJD2A Tudor,BAZ2B inh
O=C(NCc1ccco1)C1CCCN1C(=O)Nc1cccc(Cl)c1 (centres undefined),34%,-11%,14%,3%,-6%,-16%
CCOc1ccc(-n2c(-c3ccc(Br)cc3)cc3c2CC(C)(C)CC3=O)cc1,?,?,·,·,13µM*,10µM*
O=C(NCCn1c(C(F)(F)F)nc2ccccc21)[C@H]1CCCN1c1nc(CN2CCCCC2)cs1,34%,-27%,14%,-9%,-12%,1%
CCOC(=O)C1CCCN(Cc2cc(=O)oc3cc(C)c(C)cc23)C1 (centres undefined),42%,?,6%,-5%,8%,1%
CCOC(=O)c1c(NC(=O)COC(=O)CNC(=O)c2ccco2)sc(C)c1C,-16%,-5%[59 µM],15%,3.4µM*,40µM*,?
Clc1ccccc1C1=Nn2c(nnc2-c2ccncc2)SC1,45%,?,6%,3%,2%,-2%
CCn1c(NCc2ccccn2)nc2ccccc21,30%,8.9µM*,?,2%,-6%,56µM*
Cc1ccc2c(c1)-c1nc(-c3ccc4c(c3)NC(=O)CO4)cc(-c3ccc(Cl)cc3)c1CO2,34%,2%[59 µM],·,·,0%,-16%
CC1CCCC/C1=N\NC(=S)Nc1cccnc1 (centres undefined),?,3.2µM*,20µM*,-16%,?,?
O=C(O)CSc1ncnc2sc3c(c12)CCC3,36%,-17%,14%,-9%,-24%,50µM*
COc1ccc(NC(=O)C23CC4CC(CC(Cl)(C4)C2)C3)cc1S(=O)(=O)N1CCOCC1,19%[57 µM],·,·,3%,-13%,·
Cc1ccc2nc(N(CCCN(C)C)C(=O)c3cc(-c4cccs4)nc4ccccc34)sc2c1,?,40µM*,79µM*,-4%,14µM*,25µM*
C[n+]1cnn2c1SCC1(COC1)C2,4%,35µM*,3%,8%,25µM*,-2%
C/C=C\C=C/C(=O)Nc1cccc(C2=NOC3(C2)C[C@@H](C(N)=O)N(C(=O)CCCCC)C3)c1 (some centres undefined),?,5%[12.7 µM],25µM*,?,79µM*,-4%
COc1cc([N+](=O)[O-])cc2sc(NC(C)=O)nc12,13%,-21%[12.7 µM],40µM*,-22%,-4%,-14%
C#CCOCCOCCOCCNc1nc(N2CCN(C(=O)[C@H](CCC(=O)O)n3cc([C@@H](N)CC(N)=O)nn3)CC2)nc(N2CCN(C(=O)[C@H](CCC(=O)O)n3cc([C@@H](N)CC(N)=O)nn3)CC2)n1,42%,·,·,-7%,20µM*,·
O=C(NCCC(=O)N(CCc1ccccc1)Cc1ccccc1)c1ccc(Br)cc1,54%,0%[59 µM],·,-10%,7%,0%
CC(/C=N/NC(=O)c1nnn(-c2nonc2N)c1C(C)C)=C\c1ccco1,6%,-43%[59 µM],-14%,-17%,-28%,-28%
Cn1c(N)c(C(=O)CSc2nn(-c3ccccc3)c(=S)s2)c(=O)n(C)c1=O,11%,50µM*,·,-9%,-21%,0%
O=C(CNC(=O)c1ccc(Cl)cc1)OCc1cc(=O)n2nc(C3CC3)sc2n1,25%,2%[59 µM],·,·,-11%,-9%
COc1ccc(-n2c(Cc3cccn3C)nnc2SCC(=O)Nc2nccs2)cc1,6%,?,-15%,0%,-35%,?
COc1ccccc1NC(CC(=O)c1ccccc1)C(=O)OCC(=O)c1ccc(F)cc1 (centres undefined),13%,?,?,-5%,-28%,-7%
CC1(C)CC(N=C2C([N+](=O)[O-])=CC=C3C2=NC2(CCCCC2)N3O)CC(C)(C)N1,-10%,·,-19%,1%,-12%,-35%
